# Reference: PubChem BioAssay (Tox21)
# Several values for one entry are separate records, joined by “and”; a condition that tells them apart may be missing. Identical values can stand only once. A number with no mark means an inactive call. Records with an inconclusive call do not appear. Entries that show only a call come without a potency. Activity calls are given as the source filed them. Calls come from the whole dose curve; as a rule, active = well fitted curve in the direction sought with a large enough effect in the repeat runs; inconclusive = weak or mixed curves; inactive = no such curve, though single readings can be large; an effect the other way counts as inactive or inconclusive.
# Legend:
# [1] = A CellTox Green Cytotoxicity Assay to monitor cytotoxicity in HepG2 cells - 0 hour (AID 1224882); note: nearly all actives have a fitted effect of over 35% in size; note: potency is the fitted concentration of half-maximal effect
# Summary of the method: (§1)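 Using 1536-well format, dye-containing HepG2 suspension was seeded, allowed 5 h at 37 C/5% CO2, dosed by pintool with compounds, positive and negative controls, and imaged for fluorescence across 40 h.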
# [2] = A CellTox Green Cytotoxicity Assay to monitor cytotoxicity in HEK293 cells - 8 hour (AID 1224884); note: nearly all actives have a fitted effect of over 35% in size; note: potency is the fitted concentration of half-maximal effect
# Summary of the method: (§2)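 Fluorescence intensity, read at 0, 8, 16, 24, 32 and 40 h of compound treatment, reflected dye binding to DNA of dead HEK293 cells; compounds (23 nL, DMSO) were added 5 h after plating cells with reagent.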
# [3] = qHTS RealTime-Glo MT Cell Viability Assay in HEK293 cells - 24 hour (AID 1224886); note: nearly all actives have a fitted effect of over 50% in size; note: potency is the fitted concentration of half-maximal effect; for activity change, negative = cytotoxicity: top concentration of the series differs between compounds
# Summary of the method: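 HEK293 cells were seeded at 600 cells/well together with NanoLuc luciferase and cell-permeant prosubstrate, preincubated 5 h at 37 C/5% CO2, then given compound in DMSO by pintool. Luminescence from viable-cell prosubstrate reduction was read repeatedly over 40 h.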
# [4] = A CellTox Green Cytotoxicity Assay to monitor cytotoxicity in HEK293 cells - 16 hour (AID 1224888); note: nearly all actives have a fitted effect of over 35% in size; note: potency is the fitted concentration of half-maximal effect
# Summary of the method: as §2
# [5] = qHTS RealTime-Glo MT Cell Viability Assay in HepG2 cells - 0 hour (AID 1224889); note: nearly all actives have a fitted effect of over 50% in size
# Summary of the method: (§3)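 HepG2 cells were seeded at 600 cells/well together with NanoLuc luciferase and a cell-permeant prosubstrate, preincubated 5 h at 37 C/5% CO2, then pin-dosed with compounds in DMSO. Nonlytic luminescence from viable cells was read at each time point.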
# [6] = A CellTox Green Cytotoxicity Assay to monitor cytotoxicity in HepG2 cells - 8 hour (AID 1224890); note: nearly all actives have a fitted effect of over 45% in size
# Summary of the method: as §1
# [7] = qHTS assay to identify small molecule antagonists of the estrogen receptor alpha (ER-alpha) signaling pathway using the BG1 cell line in the presence of 0.1 nM 17-beta-estradiol - cell viability counter screen (AID 1259241); note: nearly all actives have a fitted effect of over 40% in size
# Summary of the method: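 The cell line endogenously expresses full-length ER-alpha and carries four EREs driving luciferase. Cells are cultured 5 days hormone-free, treated 22 hr with compounds and 0.1 nM estradiol, then viability is read by fluorescence.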
# [8] = qHTS RealTime-Glo MT Cell Viability Assay in HepG2 cells - 16 hour (AID 1224885); note: nearly all actives have a fitted effect of over 50% in size
# Summary of the method: as §3
# [9] = qHTS RealTime-Glo MT Cell Viability Assay in HEK293 cells - 8 hour (AID 1224887); note: top concentration of the series differs between compounds; nearly all actives have a fitted effect of over 50% in size
# Summary of the method: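 Viable HEK293 cells reduce a cell-permeant prosubstrate; the product diffuses out and is consumed by NanoLuc in the medium to give light. Compounds went in after a 5 h incubation and plates were read over the treatment course.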
structure (smiles),measurement,setting,value
Cc1c2ccccc2c(C)c2c1ccc1ccccc12,Potency,[1],inactive
same,Potency,[2],inactive
same,Potency,[3],43.2 µM (active) and 21.9 µM (active)
same,Potency,[4],inactive
same,Potency,[5],inactive
same,Potency,[6],inactive
same,Potency,[7],inactive
CCCC(=O)OC(C)(C)Cc1ccccc1,Potency,[1],inactive
same,Potency,[8],inactive
same,Potency,[3],inactive
same,Potency,[4],inactive
same,Potency,[5],inactive
same,Potency,[6],inactive
same,Potency,[7],inactive
O=[N+]([O-])c1ccc(F)c(Cl)c1,Potency,[1],inactive
same,Potency,[2],inactive
same,Potency,[3],inactive
same,Potency,[4],inactive
same,Potency,[5],inactive
same,Potency,[6],inactive
same,Potency,[7],inactive
Nc1nc2c(ncn2COCCO)c(=O)[nH]1,Potency,[1],inactive
same,Potency,[2],inactive
same,Potency,[8],inactive
same,Potency,[3],inactive
same,Potency,[4],inactive
same,Potency,[5],inactive
same,Potency,[6],inactive
same,Potency,[7],inactive
CCCC(=O)OCCc1ccccc1,Potency,[1],38.9 µM (active)
same,Potency,[2],38.9 µM (active)
same,Potency,[3],inactive
same,Potency,[4],43.6 µM (active)
same,Potency,[5],inactive
same,Potency,[7],inactive
Cc1ccc(O)c(N)c1,Potency,[1],inactive
same,Potency,[2],inactive
same,Potency,[8],inactive
same,Potency,[4],inactive
same,Potency,[5],inactive
same,Potency,[6],inactive
same,Potency,[7],inactive
CC(C)NC[C@@H](O)COc1ccc(CC(N)=O)cc1,Potency,[1],inactive
same,Potency,[2],inactive
same,Potency,[8],inactive
same,Potency,[3],inactive
same,Potency,[4],inactive
same,Potency,[5],inactive
same,Potency,[6],inactive
same,Potency,[7],inactive
CC[N+](CC)(CC)CCOc1ccc(/C=C/c2ccccc2)cc1,Potency,[1],inactive
same,Potency,[8],inactive
same,Potency,[4],inactive
same,Potency,[5],inactive
same,Potency,[6],inactive
same,Potency,[7],inactive
OC[C@@H](O)[C@@H](O)CO,Potency,[1],inactive
same,Potency,[2],inactive
same,Potency,[3],inactive
same,Potency,[9],inactive
same,Potency,[4],inactive
same,Potency,[5],inactive
same,Potency,[6],inactive
same,Potency,[7],inactive
CC1(C)[C@@H](O)CC[C@]2(C)[C@H]3C(=O)C=C4[C@@H]5C[C@@](C)(C(=O)O)CC[C@]5(C)CC[C@@]4(C)[C@]3(C)CC[C@@H]12,Potency,[1],inactive
same,Potency,[8],inactive
same,Potency,[3],inactive
same,Potency,[9],inactive
same,Potency,[4],inactive
same,Potency,[5],inactive
same,Potency,[6],inactive
same,Potency,[7],inactive
CC[N+](CC)(CC)CCOC(=O)C(C1CCCC1)C1CCCC1,Potency,[1],inactive
same,Potency,[8],inactive
same,Potency,[9],inactive
same,Potency,[4],inactive
same,Potency,[5],inactive
same,Potency,[6],inactive
same,Potency,[7],inactive
CC(C)Cn1cnc2c(N)nc3ccccc3c21,cytotoxicity,[1],-9.84% [at 15.8 µM]
same,cytotoxicity increase,[2],2.79% [at 15.8 µM]
same,"activity change, negative = cytotoxic",[8],0.56% [at 15.8 µM]
same,activity change,[4],"2.2% [at 15.8 µM, hits give high values]"
same,"activity change, negative = cytotoxicity",[5],12.8% [at 15.8 µM]
same,cytotoxicity increase,[6],-11.4% [at 15.8 µM]
same,"activity change, negative = cytotoxicity",[7],3.02% [at 19 µM]
